In all, about 33,000 sequences were measured (“E-score (-0.5 to 0.5)”: median about -0.053, highest 2% from about 0.37 on). This is one part of a sample in which the highest values are shown more often than they occur.
Target: Hap1 (UniProt P0CE41)
Test: PBM E-score (8-mer binding enrichment) (E-score (-0.5 to 0.5)); higher = stronger / more preferred TF binding
Conditions: protein concentration: 200 nM; construct: GST-DNA-binding domain
Summary of the method: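 E-scores (a modified Wilcoxon-Mann-Whitney statistic) were assigned by the Universal PBM Analysis Suite to every ungapped eight-base word pooled with its reverse complement. The input came from universal all-10-mer Agilent arrays made double-stranded by primer extension and probed with GST-tagged yeast transcription factors at about 100-200 nM. Fluorescent anti-GST detected bound protein, and masliner normalised the scans.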

Sequence of UniProt P0CE41 (P0CE41 whole entry): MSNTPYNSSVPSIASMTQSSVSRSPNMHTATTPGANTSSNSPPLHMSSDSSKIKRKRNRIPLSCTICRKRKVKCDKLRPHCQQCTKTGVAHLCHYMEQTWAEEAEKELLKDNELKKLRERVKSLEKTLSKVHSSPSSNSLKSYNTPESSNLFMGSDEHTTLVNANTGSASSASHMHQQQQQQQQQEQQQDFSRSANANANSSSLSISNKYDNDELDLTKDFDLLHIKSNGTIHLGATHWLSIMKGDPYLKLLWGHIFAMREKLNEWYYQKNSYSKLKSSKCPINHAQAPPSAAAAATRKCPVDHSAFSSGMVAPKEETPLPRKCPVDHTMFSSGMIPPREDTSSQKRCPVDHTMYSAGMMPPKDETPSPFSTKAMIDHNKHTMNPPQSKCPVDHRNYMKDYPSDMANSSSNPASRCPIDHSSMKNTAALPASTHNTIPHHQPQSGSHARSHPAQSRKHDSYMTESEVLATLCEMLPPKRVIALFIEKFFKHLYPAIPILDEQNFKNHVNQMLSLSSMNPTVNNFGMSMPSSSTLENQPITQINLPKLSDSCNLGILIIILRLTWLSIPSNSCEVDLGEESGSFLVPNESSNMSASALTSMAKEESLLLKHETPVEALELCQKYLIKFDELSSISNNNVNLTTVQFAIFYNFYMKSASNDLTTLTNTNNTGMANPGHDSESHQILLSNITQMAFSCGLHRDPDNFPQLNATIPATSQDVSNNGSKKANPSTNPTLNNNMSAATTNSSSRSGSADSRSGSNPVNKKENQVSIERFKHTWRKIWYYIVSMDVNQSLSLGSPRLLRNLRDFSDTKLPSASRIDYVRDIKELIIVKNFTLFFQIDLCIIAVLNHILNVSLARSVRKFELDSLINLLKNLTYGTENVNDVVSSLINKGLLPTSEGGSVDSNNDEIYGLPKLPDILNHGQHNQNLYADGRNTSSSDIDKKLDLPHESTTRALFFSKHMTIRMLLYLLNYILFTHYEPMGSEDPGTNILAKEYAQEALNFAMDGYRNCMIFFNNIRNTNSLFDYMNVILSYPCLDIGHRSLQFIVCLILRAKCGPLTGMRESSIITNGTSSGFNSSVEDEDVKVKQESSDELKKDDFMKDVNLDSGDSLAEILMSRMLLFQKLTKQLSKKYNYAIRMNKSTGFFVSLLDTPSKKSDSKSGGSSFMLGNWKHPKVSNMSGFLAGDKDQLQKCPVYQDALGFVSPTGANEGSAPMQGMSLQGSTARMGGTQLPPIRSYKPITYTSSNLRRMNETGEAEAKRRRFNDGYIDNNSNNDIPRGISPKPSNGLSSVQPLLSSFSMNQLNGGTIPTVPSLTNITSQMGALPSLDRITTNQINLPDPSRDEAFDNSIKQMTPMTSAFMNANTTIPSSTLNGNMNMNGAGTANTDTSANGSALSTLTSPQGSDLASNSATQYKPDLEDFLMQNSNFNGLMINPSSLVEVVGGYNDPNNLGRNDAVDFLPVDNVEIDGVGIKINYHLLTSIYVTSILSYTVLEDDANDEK

Going from AGCCGAGA to CCCCGAGA, the “PBM E-score” value rises from 0.267 to 0.319.

Compared with CTTTCTTA, AGCTTAGA is higher in “PBM E-score” value: -0.125 for the first, -0.00759 for the second.

First: ACGTACTG
Second: ACGGCCAA
The “PBM E-score” value of the first is lower: -0.144 for the first, 0.166 for the second.

First: AGGGCCCG
Second: CGGGCCCA
The “PBM E-score” value of the first is lower: 0.106 for the first, 0.26 for the second.

Going from CGGGCCTA to ACGGCCCA, the “PBM E-score” value falls from 0.383 to 0.141.

First: CCGGCCAG
Second: CCGGCCGG
The “PBM E-score” value of the first is lower: 0.351 for the first, 0.456 for the second.

CGGGCCCG and ACGGCCGA are the same in “PBM E-score” value: 0.419 for the first, 0.419 for the second.

Going from CGGGCCTC to AGGGCCTA, the “PBM E-score” value falls from 0.192 to 0.0252.

Going from CCGGCCGC to ATCCACGC, the “PBM E-score” value falls from 0.299 to -0.239.

Going from AGCACTAT to ATTCCCTC, the “PBM E-score” value rises from -0.257 to -0.083.

First: ACTATCGA
Second: GGATCCAC
The “PBM E-score” value of the first is lower: -0.0147 for the first, 0.059 for the second.

First: ATCTCTTC
Second: AGAGCAGA
The “PBM E-score” value of the first is higher: -0.0222 for the first, -0.17 for the second.

First: CAATCTGA
Second: GTACTGTA
The “PBM E-score” value of the first is lower: -0.151 for the first, -0.119 for the second.

First: ACGGCCTG
Second: GCGGCCGA
The “PBM E-score” value of the first is lower: -0.0121 for the first, 0.335 for the second.

Compared with CGGGCCGC, CCGGCCGA is higher in “PBM E-score” value: 0.263 for the first, 0.453 for the second.

Going from CCGGCCTA to ACGGCCGG, the “PBM E-score” value rises from 0.288 to 0.392.

Compared with CGGGCCGA, TCGGCCAA is lower in “PBM E-score” value: 0.379 for the first, 0.256 for the second.

Going from TCGGCCGA to TCGGCCCA, the “PBM E-score” value falls from 0.48 to 0.304.

First: ATGGCCGG
Second: GGGGCCGA
The “PBM E-score” value of the first is higher: 0.315 for the first, 0.233 for the second.

Compared with ATGGTGTG, ACCTTACT is higher in “PBM E-score” value: -0.303 for the first, 0.105 for the second.

First: ATGCCCCG
Second: ACGGTAGG
The “PBM E-score” value of the first is higher: 0.282 for the first, -0.0364 for the second.

Compared with TACCCCTA, ACTTCTAC is higher in “PBM E-score” value: -0.146 for the first, -0.119 for the second.

First: ACGGCCGT
Second: ACGGCCGC
The “PBM E-score” value of the first is higher: 0.373 for the first, 0.228 for the second.

First: ACGGCCCT
Second: ACGGCCCG
The “PBM E-score” value of the first is lower: -0.0855 for the first, 0.249 for the second.

Going from CCGGCCCG to CCGGCCCA, the “PBM E-score” value falls from 0.434 to 0.231.

First: CCGTCAAA
Second: ACTGAGCG
The “PBM E-score” value of the first is higher: 0.114 for the first, -0.284 for the second.

Going from AATGCCGA to CATGCCGG, the “PBM E-score” value falls from 0.405 to 0.298.

First: AATGCCGG
Second: AATGCCGT
The “PBM E-score” value of the first is higher: 0.384 for the first, 0.334 for the second.

Compared with AATGCCGC, ATTGCCGC is lower in “PBM E-score” value: 0.295 for the first, 0.0752 for the second.

Compared with CTTGCCGA, ATTGCCGA is higher in “PBM E-score” value: 0.0417 for the first, 0.375 for the second.

First: CATGCCGA
Second: CGTTGGTC
The “PBM E-score” value of the first is higher: 0.17 for the first, -0.0912 for the second.

First: ACGGGAAC
Second: GGAAGACC
The “PBM E-score” value of the first is higher: 0.101 for the first, 0.0832 for the second.

Compared with GCCCACTA, CTCACACC is lower in “PBM E-score” value: -0.137 for the first, -0.15 for the second.

Going from CGCGGCAG to GACTGTAC, the “PBM E-score” value falls from 0.1 to -0.171.

Going from GAGCTGCA to CCCCGCTC, the “PBM E-score” value rises from -0.00591 to 0.0426.

Compared with ATCGGCAC, CGCGCGAC is lower in “PBM E-score” value: 0.315 for the first, 0.2 for the second.

First: AAATCCCA
Second: CAATCCCG
The “PBM E-score” value of the first is lower: -0.0185 for the first, 0.272 for the second.

First: AAATCCGA
Second: AAATCCGC
The “PBM E-score” value of the first is higher: 0.457 for the first, 0.387 for the second.

Compared with CAATCCGC, CAATCCGG is higher in “PBM E-score” value: 0.191 for the first, 0.375 for the second.

Compared with TAATCCGA, AAATCCCG is higher in “PBM E-score” value: 0.346 for the first, 0.379 for the second.

First: AAATCCAC
Second: GAATCCGA
The “PBM E-score” value of the first is lower: 0.0573 for the first, 0.307 for the second.

Compared with CAATCCGA, GAATCCGC is lower in “PBM E-score” value: 0.241 for the first, 0.179 for the second.

Going from AAATCCGG to AAATCCGT, the “PBM E-score” value falls from 0.475 to 0.396.

First: AAATCCTG
Second: AAATCCTT
The “PBM E-score” value of the first is lower: -0.118 for the first, 0.0613 for the second.

First: AAATCCAG
Second: AAATCCCT
The “PBM E-score” value of the first is higher: 0.0422 for the first, -0.166 for the second.

Going from CCTTTGGA to GGCTGCTA, the “PBM E-score” value rises from -0.215 to -0.0615.

First: CCACCGAG
Second: CGACCGAC
The “PBM E-score” value of the first is lower: 0.14 for the first, 0.301 for the second.

Going from AGACCGAT to CTACCGAG, the “PBM E-score” value falls from 0.35 to 0.139.

Compared with CGACCGAG, AGACCGAA is lower in “PBM E-score” value: 0.371 for the first, 0.281 for the second.

Compared with AGACCGAG, CGACCGAA is higher in “PBM E-score” value: 0.373 for the first, 0.378 for the second.

Compared with AGACCGAC, GCAGCTTA is lower in “PBM E-score” value: 0.346 for the first, -0.171 for the second.

Compared with CCTGAGAA, CCTATCAG is higher in “PBM E-score” value: -0.253 for the first, -0.147 for the second.

Compared with GACAGCAA, TGACTCAA is lower in “PBM E-score” value: -0.221 for the first, -0.251 for the second.

Going from CGGCTGTC to GGGCACAA, the “PBM E-score” value falls from 0.175 to -0.0367.

For GAGGACGC, the “PBM E-score” value was -0.0224.
